TSHR antagonist – Antagonists of the Thyroid Stimulating Hormone Receptor: HTS campaign. Thyrotropin receptor (Homo sapiens), P16473. TSHR-expressing cells, TSH-stimulated cAMP HTRF, 2 h; active compounds read low. activity change, negative = inhibition, % at 11.5 µM. actives 0.2% (n = 330,000). AID 504810, 2011;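 active = activity change below a set negative limit, meaning inhibition stronger than a set level, cut at about -70% in these data; inconclusive = activity change between two set negative limits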; also: % is scaled to controls: 0 for no effect and ±100 for the full control effect
Target sequence (P16473 whole entry, looked up): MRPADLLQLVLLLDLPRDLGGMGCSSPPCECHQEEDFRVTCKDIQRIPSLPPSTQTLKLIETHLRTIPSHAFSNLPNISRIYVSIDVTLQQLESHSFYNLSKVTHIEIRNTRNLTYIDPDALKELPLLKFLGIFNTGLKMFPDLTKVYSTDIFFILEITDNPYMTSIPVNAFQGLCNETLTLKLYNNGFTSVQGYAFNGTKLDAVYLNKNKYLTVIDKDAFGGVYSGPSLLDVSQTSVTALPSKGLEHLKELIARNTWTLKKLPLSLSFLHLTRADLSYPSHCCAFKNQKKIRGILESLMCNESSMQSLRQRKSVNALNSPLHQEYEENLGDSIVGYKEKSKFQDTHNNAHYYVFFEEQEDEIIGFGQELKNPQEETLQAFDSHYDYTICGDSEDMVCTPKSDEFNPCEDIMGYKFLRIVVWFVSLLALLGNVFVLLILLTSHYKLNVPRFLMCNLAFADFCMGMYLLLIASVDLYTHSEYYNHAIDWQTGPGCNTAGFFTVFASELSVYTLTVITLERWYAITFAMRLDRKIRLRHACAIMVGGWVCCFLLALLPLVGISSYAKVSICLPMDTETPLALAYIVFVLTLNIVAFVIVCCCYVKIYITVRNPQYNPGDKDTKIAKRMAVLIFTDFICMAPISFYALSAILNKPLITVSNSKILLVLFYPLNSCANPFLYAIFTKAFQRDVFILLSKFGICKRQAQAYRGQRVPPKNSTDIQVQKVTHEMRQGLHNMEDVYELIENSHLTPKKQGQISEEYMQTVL
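Freshly harvested TSHR cells receive pin-tooled compound, then EC80 TSH at 4nM final. After 2 hours at 37 deg C, antibody in lysis buffer and cAMP-d2 are added; 30 minutes at ambient temperature precede the HTRF read.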
gsp antag – qHTS for Antagonists of gsp, the Etiologic Mutation Responsible for Fibrous Dysplasia/McCune-Albright Syndrome: qHTS; gsp-mutant cells, cAMP HTRF, 30 min; Potency, µM (titrated, usually from 76.9 µM), for the others: top-dose activity change, negative = inhibition, usual class: inhibitors; actives 0.4% (n = 340,000); AID 624288, 2012; calls by dose curve; cell line not stated here;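 also: intracellular cAMP measured with PDE inhibitor Ro 20-1724 present during compound exposure; potency is read from the fitted curve at half-maximal effect; % is scaled to controls: 0 for no effect and ±100 for the full control effect; nearly all actives have a fitted effect of over 65% in size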
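HTRF cAMP read-out (cAMP-d2 plus anti-cAMP antibody-K in lysis buffer, 30 min RT). Before lysis, cells are exposed to compounds with […] for 30 min at 37C in DPBS containing Ca/Mg, BSA and Tween 20.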
gsp ag – qHTS for Agonist of gsp, the Etiologic Mutation Responsible for Fibrous Dysplasia/McCune-Albright Syndrome: qHTS; actives 0.13% (n = 340,000); Potency, µM (series often up to 76.9 µM), for inactives: at the highest dose activation (cAMP increase), hits mostly activators; AID 624287, 2012; gsp mutant cells, cAMP HTRF, 30 min; active = well fitted activation curve with a large enough effect; inconclusive = small, poorly fitted or top-dose-only effect, or another doubt; inactive = no such curve, though single readings can be large or run the other way; cell line not stated here;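 also: phosphodiesterase inhibitor Ro 20-1724 added with compounds to block cAMP breakdown; potency is read from the fitted curve at half-maximal effect; nearly all actives have a fitted effect of over 60% in size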
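Cells stably selected in G418 were plated at 2000/well, grown 16-24 hr, then given compounds in DMSO with the PDE inhibitor […] (300 uM solution added) for 30 min at 37C; cAMP was read by HTRF.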
RXFP1 antagonist – qHTS Assay for Antagonists of the Relaxin Receptor RXFP1; Relaxin receptor 1 (Homo sapiens), Q9HBX9; HEK293-RXFP1, relaxin-stimulated cAMP HTRF, 30 min; active compounds read low; activity change, negative = inhibition, % at 57.5 µM; actives 0.59% (n = 350,000);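 active = activity change of -60% or lower, but not beyond a set lower limit; inconclusive = change between -60% and -40%, or beyond the set limit; inactive = change above -40%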; also: % is scaled to controls: 0 for no effect and ±100 for the full control effect
pAkt inh – HTS Assay for Inhibitors of Akt Phophorylation: Primary Screen; Neuro2A IGF-stimulated pAkt S473 HTRF, 20 min; active compounds read low; activity change, % for hits at 50 µM; actives 0.32% (n = 360,000); AID 651550, 2012; in the data active = activity change below about -80%; inconclusive = mostly about -51% to -80%; also: % is scaled to controls: 0 for no effect and ±100 for the full control effect
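Neuro2A cells (4,500/well, DMEM with 0.5% FBS) were treated with compound at a single 50 µM final concentration, stimulated with 6 nM IGF for 20 min at 37 °C, and lysed. Phospho-Akt Ser473 was read by HTRF as 665/615 ratio ×10^4.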
RXFP1 ag – qHTS Assay for Agonists of the Relaxin Receptor RXFP1 | HEK293T-RXFP1 cAMP TR-FRET, 30 min; response scale: percent of porcine relaxin response, buffer zero | Potency, µM (doses to about 57.5 µM), without a hit: top-dose activation, hits mostly activators | actives 0.3% (n = 370,000) | AID 2676, 2010; active = well fitted activation curve with a large enough effect; inconclusive = small, poorly fitted or top-dose-only effect; also: potency is read from the fitted curve at half-maximal effect; % is scaled to controls: 0 for no effect and ±100 for the full control effect; nearly all actives have a fitted effect of over 60% in size
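Agonist response is measured as cAMP accumulation in an RXFP1-transfected HEK293T line under PDE4 inhibition. Values are scaled between buffer-only and 29 nM porcine relaxin, and EC50s come from standard Hill equation fits.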
The depositor's hits bear a star; i = inactive; ? = inconclusive; . = not tested or not shown; [ ] = another dose, or the depositor's remark. Most compounds without a hit are left out; they make up all but 1.3% or so of the library.

SMILES	TSHR antagonist	gsp antag	gsp ag	RXFP1 antagonist	pAkt inh	RXFP1 ag
CC(C)CCN1C(=O)c2ccc(C(=O)Nc3cc(C(=O)O)cc(C(=O)O)c3)cc2C1=O	-16	5%	13%[15.4 µM]	-10	i	7%
Cn1nnnc1SCC1=C(C(=O)O)N2C(=O)C(NC(=O)C3CC3c3ccccc3)C2SC1 (stereo unspecified)	-105*	-3%	?	-2	i	-1%
CC1(c2ccc(OCC#N)cc2)C=C(c2ccc(OCC#N)cc2)n2nc(C(F)(F)F)nc2N1 (stereo unspecified)	-8	-21%	-25%	-3	i	-1%
O=C(NCc1nnc2c(C(F)(F)F)cc(Cl)cn12)c1ccc(Br)o1	3	14%	13µM*	20	i	?
O=C(NCCc1cnn(-c2ccccc2)c1)c1cc(COc2c(F)cccc2F)on1	-36	-32%	?	-2	i	0%
CC(=O)N1CCN(C(c2ccccc2)c2ccccc2)CC1	1	-7%	-1%[15.4 µM]	-1	i	-2%
CN(C)c1ccc(C(CNC(=O)COc2ccc(Cl)cc2)N2CCOCC2)cc1 (stereo unspecified)	.	.	.	-9	.	8%
NC(=S)NN=Cc1nccc2c(C(F)(F)C(F)(F)C(F)(F)F)cccc12	.	.	-15%	12	i	.
O=C1Cc2cc(Cl)ccc2N1	.	.	.	15	.	.
CSc1nc(SCC(=O)O)c2sc3nc(-c4ccccc4)c4c(c3c2n1)CCC4	-14	7%	?	0	i	28µM*
COc1ccc(-c2csc(Nc3ccccn3)n2)cc1OC	-17	-27%	-1%[15.4 µM]	-84*	i	-1%
O=C(Nc1cccc(Br)c1)c1ccc(Cl)c(S(=O)(=O)N2CCOCC2)c1	-49	40µM*	-12%	-29	i	0%
COc1cc2c(cc1OC)C(COc1cc(C)cc(C)c1)N(C(C)=O)CC2 (stereo unspecified)	-9	?	12%	3	i	0%
CC(NC(=O)C12CC3(C)CC(C)(CC(C)(C3)C1)C2)C(=O)O (stereo unspecified)	7	-2%	6%[15.4 µM]	5	i	0%
CCn1c(=O)c2sccc2n2c(CCC(=O)Nc3cc(C)cc(C)c3)nnc12	.	.	.	.	.	22%
Cc1oc2c(CN3CCCC3)c(O)ccc2c(=O)c1Oc1ccccc1Br	23	-7%	?	8	-85%*	7%
CCCn1nnnc1SCC(=O)N1C(C)CCCC1C (stereo unspecified)	5	-3%	4%[15.4 µM]	-3	i	-1%
CCOC(=O)CNC(=O)CSc1nc(-c2ccc(C)cc2)ns1	-5	11µM*	-29%[15.4 µM]	-12	i	1%
O=C1CSC(=S)N1N=Cc1ccc(OCc2ccccc2)cc1	.	.	?	-6	i	.
COc1ccccc1N1CCN(C(=O)CCC(=O)N2CCN(c3ccccc3OC)CC2)CC1	15	-6%	-20%	7	i	0%
N#C/C(N=Nc1ccccc1O)=N\Nc1ccccc1O	?	35µM*	.	.	i	-6%
COc1cc(/C=N/Nc2nc(-c3ccc(S(=O)(=O)N(C)C)cc3)cs2)ccc1O	-7	32µM*	-12%	-7	i	1%
O=[N+]([O-])c1cccc(N/N=C/c2cccc(O)c2O)c1	-8	-7%	6%[15.4 µM]	-87*	i	2%
CCOC(=O)c1cnc(-n2nc(C)cc2C)nc1NCc1ccccc1	7	35µM*	5%	-25	i	1%
COc1cc(OC)cc(C(=O)NCCN2C(=O)S/C(=C\c3cccs3)C2=O)c1	-10	28µM*	-65%	0	i	-3%
SMILES	TSHR antagonist	gsp antag	gsp ag	RXFP1 antagonist	pAkt inh	RXFP1 ag
Cc1ccc(CSC2=Nc3ccccc3C3=NC(=O)CN23)cc1	6	10%	?	9	i	3%
O=C(C1COc2ccccc2O1)N1CCN(c2nc3c(F)cc(F)cc3s2)CC1 (stereo unspecified)	-10	?	12%[15.4 µM]	-12	i	-1%
CC1=C(C)/C(=N\OS(=O)(=O)c2ccccc2)C=CC1=O	-27	?	4%	-114*	i	-3%
CCc1ccc(NC(=O)c2nc(S(=O)(=O)Cc3ccccc3)ncc2Cl)cc1	-74*	.	.	.	.	0%
CCCC(=O)N1CCCC1(C)C(=O)NCc1ccc(SC)cc1 (stereo unspecified)	.	.	.	.	i	.
COc1ccc2nc(NC(=O)c3nc(S(=O)(=O)Cc4ccc(C)cc4)ncc3Cl)sc2c1	.	.	.	-91*	.	3%
CCC1S/C(=C(\C#N)C(=O)NCc2ccco2)N(c2ccc(Br)cc2)C1=O (stereo unspecified)	2	-2%[15.4 µM]	-41%	-15	-107%*	2%
CCCC(=O)Nc1nnc(CCc2ccccc2)s1	-89*	-1%	0%	6	i	3%
COc1ccc([N+](=O)[O-])cc1NC(=O)N(C)Cc1ccco1	-9	-3%	-20%	2	i	2%
Cc1ccc2c(c1C)-c1c(ccc(C)c1C)C(=O)C2=O	.	18%	9%	-69*	i	.
O=C(NCc1ccc(F)cc1)c1cc(-c2ccncc2)nc2ccccc12	-12	-19%	1%[15.4 µM]	-12	i	-1%
Oc1ccc(/C=N/NC(=S)NC2CC3CCC2C3)cc1 (stereo unspecified)	-2	-10%	10%	-25	i	-1%
C=CCn1c(C)c(C(C)=O)c(N2CCCC2)nc1=S	1	-6%	19%	-2	i	1%
CC(=O)N(Cc1cc(=O)[nH]c2ccccc12)c1ccc(C)cc1	0	10%	-6%	-7	i	1%
CCn1c(NCc2ccc3c(c2)OCO3)nc2ccccc21	0	10%	-4%	8	-106%*	1%
COc1ccc(CC(=O)Nc2nc(-c3ccc(OC)c(OC)c3)cs2)cc1OC	-16	28µM*	4%[15.4 µM]	-27	i	1%
COc1ccccc1NC(=S)NC1CCCCCCCCCCC1	-19	-4%	2%	4	i	2%

High-throughput results as filed in PubChem.
